Activity calls are given as the source filed them. Unless noted, no rule for the calls is given here.
Experiments:
[1] = test system: Wnt5a (protein binding on small-molecule microarray); assay: small molecules binding Wnt5a protein – biophysical, small-molecule microarray, 635/667 nm fluorescence, primary screen (AID 1142); conditions: 635 nm fluorescence, higher = more signal;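 also: fluorescence read at 667 nm with signal to noise per printed feature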
[2] = ATP-based viability of Huh7 replicon cells – cell-based, CellTiter-Glo luminescence, basal, 48 h, cytotoxicity control for HCV replication inhibitor project, primary screen (AID 1143); conditions: higher = more signal, called active from +8 up or from −8 down;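 also: Huh7 hepatoma cells carrying a hepatitis C replication reporter with no stimulus; test concentration not given here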
[3] = Pseudomonas biofilm growth suppression – PAO1 strain, BacTiter-Glo luminescence, LB-PBS, primary screen (AID 1144); conditions: P. aeruginosa PAO1 biofilm, 12 h, higher = more signal
[4] = basal CRE-LacZ reporter activity in PC12 – cell-based, unstimulated, primary screen (AID 1145); conditions: no forskolin, luminescence, 4.5 h, higher = more signal, called active from +8 up or from −8 down
[5] = forskolin-driven CRE-LacZ activity in PC12 – cell-based, CRE-LacZ reporter, forskolin-stimulated, primary screen (AID 1146); conditions: luminescence, 4.5 h, higher = more signal, called active from +8 up or from −8 down;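 also: PC12 cells with 6xCRE LacZ reporter stimulated by forskolin 10 µM; beta-galactosidase reporter signal reflecting CREB driven transcription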
[6] = biological target: Streptavidin (Streptomyces avidinii) (UniProt P22629); assay: compounds binding control protein streptavidin – biophysical, small-molecule microarray, 635/667 nm fluorescence, artefact control for SMM compound annotation, primary screen (AID 1147); conditions: higher = more signal;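 also: signal reflects streptavidin binding to arrayed compounds as a control protein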
Sequence of Streptavidin (Streptomyces avidinii) (P22629 whole entry, looked up): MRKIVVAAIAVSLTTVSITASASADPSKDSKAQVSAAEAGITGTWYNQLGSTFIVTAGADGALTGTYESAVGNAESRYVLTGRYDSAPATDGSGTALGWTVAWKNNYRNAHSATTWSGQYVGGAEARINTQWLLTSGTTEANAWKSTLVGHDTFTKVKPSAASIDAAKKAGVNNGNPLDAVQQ

[7] = probe aInhba binding on compound microarray – biochemical, small-molecule microarray, 635/667 nm fluorescence, primary screen (AID 1148); conditions: higher = more signal;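 also: score merges 667nm spot fluorescence with signal-to-noise for antibody binding to printed compounds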
Torsin-1A (Homo sapiens) [8] = biological target: Torsin-1A (Homo sapiens) (UniProt O14656); assay: TOR1A wild-type binding on microarray – cell lysate, small-molecule microarray, lysate, 635/667 nm, primary screen (AID 1149); conditions: COS7 hTOR1A-WT lysate, 635 nm fluorescence, higher = more signal
Sequence of Torsin-1A (Homo sapiens) (O14656 whole entry, looked up): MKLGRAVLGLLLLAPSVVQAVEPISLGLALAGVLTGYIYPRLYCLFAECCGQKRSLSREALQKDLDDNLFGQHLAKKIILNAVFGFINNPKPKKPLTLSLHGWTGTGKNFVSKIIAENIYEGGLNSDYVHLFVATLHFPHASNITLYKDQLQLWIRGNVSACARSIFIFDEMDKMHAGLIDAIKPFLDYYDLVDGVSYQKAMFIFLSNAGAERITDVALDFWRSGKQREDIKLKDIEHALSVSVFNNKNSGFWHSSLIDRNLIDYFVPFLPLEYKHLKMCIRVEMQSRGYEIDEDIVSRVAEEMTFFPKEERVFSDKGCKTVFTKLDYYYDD

Torsin-1A (Homo sapiens) [9] = biological target: Torsin-1A (Homo sapiens) (UniProt O14656); assay: torsin A mutant lysate binding on microarrays – cell lysate, small-molecule microarray, COS7 lysate, 635/667 nm fluorescence, primary screen (AID 1150); conditions: COS7 hTOR1A mutant lysate, 635 nm fluorescence, higher = more signal;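 also: score pools 667 nm emission and signal to noise measuring lysate protein binding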
[10] = test system: Sonic hedgehog protein (Shh); assay: Sonic hedgehog microarray binding compounds – biochemical, small-molecule microarray, 635/667 nm fluorescence, primary screen (AID 1151); conditions: 635 nm fluorescence, higher = more signal;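 also: Shh protein binding to compounds spotted on small-molecule microarray slides; score combines spot fluorescence intensity with signal-to-noise across triplicate slides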
[11] = optical density shifts of acrAB sulA E. coli – strain DRC41, OD650, 48 h, E. coli filamentation inducer project, primary screen (AID 1152); conditions: higher = more signal, called active from +8 up or from −8 down;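 also: E. coli MC1000 strain DRC41 lacking acrAB efflux pump and sulA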
[12] = probe aLefty1 binding on compound microarray – biochemical, small-molecule microarray, 635/667 nm fluorescence, primary screen (AID 1153); conditions: higher = more signal;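 also: score merges spot fluorescence with signal-to-noise ratio from the scanned slide images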
[13] = plasmodial surface anion channel blockers, osmotic lysis – cell-based, P. falciparum Indochina, OD700, 1 h, primary screen (AID 1154); conditions: P. falciparum Indochina infected RBC osmotic lysis, higher = more signal, called active from +8 up or from −8 down
[14] = plasmodial surface anion channel blockers, osmotic lysis – cell-based, P. falciparum Indochina, OD700, 2 h, primary screen (AID 1155);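 also: lysis reports solute entry through the parasite surface anion channel PSAC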; conditions: P. falciparum Indochina infected erythrocytes, higher = more signal, called active from +8 up or from −8 down
[15] = changes in parasitized red cell lysis, either direction – P. falciparum Indochina, OD700, 3 h, PSAC antagonist project, primary screen (AID 1156); conditions: P. falciparum-infected erythrocytes, osmotic lysis, higher = more signal, called active from +8 up or from −8 down
[16] = plasmodial surface anion channel blockers, osmotic lysis – cell-based, P. falciparum Indochina, OD700, 18 h, primary screen (AID 1157); conditions: P. falciparum Indochina infected erythrocytes, osmotic lysis OD700, 18 h; higher = more signal, called active from +8 up or from −8 down
[17] = S6 kinase pathway phospho-S6 level changes – cell-based, A549, cytoblot, luminescence, serum-stimulated, primary screen (AID 1158); conditions: 5 h, higher = more signal;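 also: serum-stimulated A549 lung adenocarcinoma cells; signal is phosphorylated S6 detected by cytoblot immunostaining with HRP secondary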
[18] = biological target: NADPH oxidase 2 (Homo sapiens) (UniProt P04839); assay: compounds shifting NOX2 Amplex Red fluorescence – cell-based, HEK293-NOX2, PMA-stimulated, NOX inhibitor project, primary screen (AID 1159); conditions: 45 min, higher = more signal, called active from +8 up or from −8 down; also: test concentration not given here
Sequence of NADPH oxidase 2 (Homo sapiens) (P04839 whole entry, looked up): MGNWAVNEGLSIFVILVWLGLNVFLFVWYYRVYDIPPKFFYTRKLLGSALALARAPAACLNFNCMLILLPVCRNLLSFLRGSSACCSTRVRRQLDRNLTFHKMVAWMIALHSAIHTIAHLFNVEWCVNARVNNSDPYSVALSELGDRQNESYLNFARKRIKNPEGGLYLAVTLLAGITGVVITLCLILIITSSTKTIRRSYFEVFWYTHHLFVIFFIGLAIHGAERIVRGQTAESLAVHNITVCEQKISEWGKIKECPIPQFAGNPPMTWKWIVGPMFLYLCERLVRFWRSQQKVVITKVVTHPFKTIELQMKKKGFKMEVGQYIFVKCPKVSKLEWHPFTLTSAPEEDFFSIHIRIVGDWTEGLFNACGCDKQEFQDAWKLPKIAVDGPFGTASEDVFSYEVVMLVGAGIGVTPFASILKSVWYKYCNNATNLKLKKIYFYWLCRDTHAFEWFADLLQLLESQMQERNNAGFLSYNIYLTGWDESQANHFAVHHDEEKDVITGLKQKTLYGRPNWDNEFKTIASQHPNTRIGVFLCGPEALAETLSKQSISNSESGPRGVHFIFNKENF

[19] = biological target: NADPH oxidase 4 (Homo sapiens) (UniProt Q9NPH5); assay: compounds shifting NOX4 Amplex Red fluorescence – cell-based, HEK293-NOX4, tetracycline-induced, NOX inhibitor project, primary screen (AID 1160); conditions: HEK293-NOX4, Amplex Red H2O2 fluorescence, 45 min; higher = more signal, called active from +8 up or from −8 down
Sequence of NADPH oxidase 4 (Homo sapiens) (Q9NPH5 whole entry, looked up): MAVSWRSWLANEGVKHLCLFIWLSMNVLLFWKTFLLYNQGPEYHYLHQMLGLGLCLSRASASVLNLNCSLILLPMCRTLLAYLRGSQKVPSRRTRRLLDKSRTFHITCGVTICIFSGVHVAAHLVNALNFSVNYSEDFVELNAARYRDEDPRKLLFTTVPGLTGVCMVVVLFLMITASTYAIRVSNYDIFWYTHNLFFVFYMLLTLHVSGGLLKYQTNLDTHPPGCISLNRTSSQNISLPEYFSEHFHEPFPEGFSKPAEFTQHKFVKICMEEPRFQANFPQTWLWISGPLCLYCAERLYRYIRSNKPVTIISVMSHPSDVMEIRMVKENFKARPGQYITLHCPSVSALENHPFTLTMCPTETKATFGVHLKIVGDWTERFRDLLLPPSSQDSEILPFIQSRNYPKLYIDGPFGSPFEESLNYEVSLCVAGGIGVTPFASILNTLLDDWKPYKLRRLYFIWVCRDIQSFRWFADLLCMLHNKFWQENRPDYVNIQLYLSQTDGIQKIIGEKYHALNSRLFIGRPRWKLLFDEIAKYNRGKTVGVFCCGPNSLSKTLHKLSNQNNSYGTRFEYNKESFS

[20] = biological target: NADPH oxidase 5 (Homo sapiens) (UniProt Q96PH1); assay: compounds shifting NOX5 Amplex Red fluorescence – cell-based, HEK293-NOX5, NOX inhibitor project, primary screen (AID 1161); conditions: HEK293-NOX5, ionomycin, 45 min, higher = more signal
Sequence of NADPH oxidase 5 (Homo sapiens) (Q96PH1 whole entry, looked up): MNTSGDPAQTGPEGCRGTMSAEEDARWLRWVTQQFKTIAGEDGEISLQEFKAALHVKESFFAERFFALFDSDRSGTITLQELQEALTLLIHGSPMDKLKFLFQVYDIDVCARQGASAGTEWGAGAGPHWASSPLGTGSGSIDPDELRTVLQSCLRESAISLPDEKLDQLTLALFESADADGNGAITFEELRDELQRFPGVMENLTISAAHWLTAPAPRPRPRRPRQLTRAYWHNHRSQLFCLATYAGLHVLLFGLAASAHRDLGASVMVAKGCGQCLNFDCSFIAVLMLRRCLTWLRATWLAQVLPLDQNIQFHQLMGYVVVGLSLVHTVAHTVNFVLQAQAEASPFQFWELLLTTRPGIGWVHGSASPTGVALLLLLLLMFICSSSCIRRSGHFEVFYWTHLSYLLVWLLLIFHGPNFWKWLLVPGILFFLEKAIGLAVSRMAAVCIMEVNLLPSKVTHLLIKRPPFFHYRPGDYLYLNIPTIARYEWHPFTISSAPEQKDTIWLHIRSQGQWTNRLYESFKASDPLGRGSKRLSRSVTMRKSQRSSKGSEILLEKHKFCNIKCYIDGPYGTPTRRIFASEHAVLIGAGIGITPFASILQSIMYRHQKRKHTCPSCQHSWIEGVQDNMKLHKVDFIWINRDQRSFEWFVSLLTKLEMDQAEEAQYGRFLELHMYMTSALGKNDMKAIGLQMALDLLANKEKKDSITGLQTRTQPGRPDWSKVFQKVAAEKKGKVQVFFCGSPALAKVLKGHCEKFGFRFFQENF

SMILES | composite z-score [1] | z-score [2] | z-score [3] | z-score [4] | z-score [5] | composite z-score [6] | composite z-score [7] | composite z-score (Torsin-1A (Homo sapiens) [8]) | composite z-score (Torsin-1A (Homo sapiens) [9]) | composite z-score [10] | z-score [11] | composite z-score [12] | z-score [13] | z-score [14] | z-score [15] | z-score [16] | z-score [17] | z-score [18] | z-score [19] | z-score [20]
O=C1C[C@@](C(=O)NCC(F)(F)F)(c2ccc([N+](=O)[O-])cc2)[C@@H](c2ccc(CO)cc2I)N1C1CCCCC1 | 0.318 | -4.26 (inactive) | -0.148 (inactive) | 0.558 (inactive) | -0.503 (inactive) | 0.514 | -0.0421 | 0.281 | 0.35 | 0.491 | -0.629 (inactive) | 0.165 | 16.9 (active) | 1.79 (inactive) | 2.56 (inactive) | 0.599 (inactive) | -0.417 | 0.979 (inactive) | -0.0876 (inactive) | 0.612
COC(=O)C(CC#Cc1ccc2c(c1)[C@]1(C(=O)N2)[C@H](C(=O)Nc2nc3ccccc3s2)[C@H]2C(=O)O[C@H](c3ccccc3)[C@H](c3ccccc3)N2[C@@H]1c1ccc(O)cc1)C(=O)OC | 0.533 | -1 (inactive) | -0.672 (inactive) | 0.155 (inactive) | -0.669 (inactive) | 0.906 | 0.0487 | 0.71 | 0.964 | 0.967 | -1.2 (inactive) | 0.0809 | 1.14 (inactive) | 0.922 (inactive) | -4.32 (inactive) | 1.3 (inactive) | 0.0065 | 1.28 (inactive) | 0.602 (inactive) | -0.0824
C=C[C@H](C)[C@@H](OC(=O)Nc1ccc(OC)cc1)c1ccc(O)c2ccccc12 | 0.198 | -6 (inactive) | -0.899 (inactive) | 0.804 (inactive) | 0.819 (inactive) | -0.387 | -0.206 | 0.308 | 0.422 | 1.36 | -0.368 (inactive) | 0.0903 | 3.54 (inactive) | 0.265 (inactive) | -0.122 (inactive) | 0.132 (inactive) | -0.751 | -5.53 (inactive) | -1.89 (inactive) | -0.55
CCCC[C@@H]1C[C@H]1[C@@H](NC(=O)c1ccco1)c1ccc(-c2ccccc2)cc1 | -0.0076 | -2.51 (inactive) | 0.0577 (inactive) | 0.766 (inactive) | 0.576 (inactive) | 0.483 | 0.033 | 0.618 | 0.952 | -0.308 | -1.73 (inactive) | 0.142 | -0.38 (inactive) | -0.912 (inactive) | 1.59 (inactive) | -1.91 (inactive) | 1.28 | -4.04 (inactive) | -3.5 (inactive) | -2

From PubChem BioAssay
